Several values for one entry are separate records, joined by “and”; a condition that tells them apart may be missing. Equal entries are not always repeated. Inconclusive results are not listed. A number with no mark means an inactive call. Activity calls are given as the source filed them. Unless noted, the call rests on the fitted dose curve; in most records, active means well fitted activation curve with a large enough effect; inconclusive means small, poorly fitted or top-dose-only effect; inactive means flat fitted curve, though single readings scatter.

Sequence of Tumor necrosis factor (Homo sapiens) (P01375 whole entry, looked up): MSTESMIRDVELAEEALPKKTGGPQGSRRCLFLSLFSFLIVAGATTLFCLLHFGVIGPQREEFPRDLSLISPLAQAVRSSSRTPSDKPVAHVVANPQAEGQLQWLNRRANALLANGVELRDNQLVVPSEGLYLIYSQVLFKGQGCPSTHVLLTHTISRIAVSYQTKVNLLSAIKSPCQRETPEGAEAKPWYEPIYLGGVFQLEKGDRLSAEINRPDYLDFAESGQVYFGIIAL

In one experiment the target is Tumor necrosis factor (Homo sapiens) (UniProt P01375). The experiment is described as follows: qHTS assay to identify small molecules that stimulate Tumor Necrosis Factor-alpha (TNF-alpha) secretion (AID 651757; active means well fitted curve in the direction sought with a large enough effect in the signal ratio; the % refers to the signal ratio; further: 0% is about no effect). Conditions: Human cells, HTRF 665/615 ratio; series mostly up to 92.2 µM. An outline of the steps:
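THP-1 cells (3000/well) exposed to compounds 17 hrs at 37 C. Secreted TNF-alpha detected by HTRF with cryptate- and XL665-labeled anti-TNF-alpha antibodies after 3 hr at room temperature.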
Background: In qHTS, concentration-response curves come from the screen itself.
Regarding `NC(N)=NC(N)=NCCc1ccccc1`, the outcome was inactive.
With `Cc1nnc(NS(=O)(=O)c2ccc(N)cc2)s1`, the result was inactive.
In the case of `Cc1ccnc2c1NC(=O)c1cccnc1N2C1CC1`, the outcome was inactive.
On the same count and under the same terms, for `N=C(N)c1ccc(OCCCCCOc2ccc(C(=N)N)cc2)cc1` the value was “inactive”; for `CC(=O)[C@H]1CC[C@H]2[C@@H]3CCC4=CC(=O)CC[C@]4(C)[C@H]3CC[C@]12C`, “inactive”.
Regarding `CC1=NN(c2ccccc2)C(=O)C1`, the result was inactive.
Turning to `Cc1noc(NS(=O)(=O)c2ccc(N)cc2)c1C`, the result was inactive.
`CC[C@H](C)C(=O)O[C@H]1C[C@@H](C)C=C2C=C[C@H](C)[C@H](CC[C@@H]3C[C@@H](O)CC(=O)O3)[C@H]21`: the outcome was inactive.
On to `C[C@]12C=CC(=O)C=C1CC[C@@H]1[C@@H]2C(=O)C[C@@]2(C)[C@H]1CC[C@]2(O)C(=O)CO`, for which the outcome was inactive.
On to `O=C(N[C@H](CO)[C@H](O)c1ccc([N+](=O)[O-])cc1)C(Cl)Cl`, for which the result was inactive.
For `NNC(=O)c1ccncc1`, the result was inactive.
On to `Cc1cc(NS(=O)(=O)c2ccc(N)cc2)no1`, for which the outcome was inactive.
Consider `O=C(O)c1cc(=O)[nH]c(=O)[nH]1`, for which the result was inactive.
With `CCc1cc(C(N)=S)ccn1`, the result was inactive.

System in a further experiment: not listed separately
The experiment is described as follows: qHTS assay for environmental chemicals that activate the Aryl hydrocarbon Receptor (AhR) signaling pathway (AID 651777). Further: % of control where 0% means no effect; nearly all actives have a fitted effect of over 15% in size. Conditions: 1A2-DRE human hepatoma cells, luciferase, 24 h; stronger effect = higher value. An outline of the steps: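 Luminescence (One-Glo, 30 min, room temperature) reports AhR-driven luciferase in stably transfected human hepatoma cells bearing DRE and CYP1A2 promoter. Cells (1,200/well) were treated with compound for 24 hr at 37 C in qHTS format.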
`NC(N)=NC(N)=NCCc1ccccc1`: the activation is 1.08% and -0.702%.
In the case of `Cc1nnc(NS(=O)(=O)c2ccc(N)cc2)s1`, the activation is -0.461%.
On to `Cc1ccnc2c1NC(=O)c1cccnc1N2C1CC1`, for which the activation is 0.221%.
The same measure, in the same setting: under `S=P(N1CC1)(N1CC1)N1CC1` stands 0.0951%; under `CC(=O)[C@H]1CC[C@H]2[C@@H]3CCC4=CC(=O)CC[C@]4(C)[C@H]3CC[C@]12C`, 0.0693% and 1.75% and -2.26%.
For the molecule `Nc1nc(N)c2nc(CNc3ccc(C(=O)NC(CCC(=O)O)C(=O)O)cc3)cnc2n1` (stereo unspecified), the activation was -4.32%.
Same read-out and setting: for `Cc1noc(NS(=O)(=O)c2ccc(N)cc2)c1C` the value was 0.11% and 1.55%.
As for `CN(C)c1ccc(C(=C2C=CC(=[N+](C)C)C=C2)c2ccc(N(C)C)cc2)cc1`, the activation is -11.2% and -3.03%.
In the case of `CC[C@H](C)C(=O)O[C@H]1C[C@@H](C)C=C2C=C[C@H](C)[C@H](CC[C@@H]3C[C@@H](O)CC(=O)O3)[C@H]21`, the activation was -1.02%.
On the same count and under the same terms, for `C[C@]12C=CC(=O)C=C1CC[C@@H]1[C@@H]2C(=O)C[C@@]2(C)[C@H]1CC[C@]2(O)C(=O)CO` the value was -0.111%.
As to `O=C(N[C@H](CO)[C@H](O)c1ccc([N+](=O)[O-])cc1)C(Cl)Cl`, the activation is 2.18% and 1.42%.
The same measure, in the same setting: under `N[C@@H](Cc1ccc(O)c(O)c1)C(=O)O` stands 2.04%.
Regarding `NNC(=O)c1ccncc1`, the activation is 4.86%.
As to `OC(Cn1cncn1)(Cn1cncn1)c1ccc(F)cc1F`, the activation is -1.75%.
In the case of `Cc1cc(NS(=O)(=O)c2ccc(N)cc2)no1`, the activation is -0.784%.
As to `Cc1ncc([N+](=O)[O-])n1CCO`, the activation was -0.201%.
For `O=C(O)c1cc(=O)[nH]c(=O)[nH]1`, the activation is 0.283%.

The record behind these values is PubChem BioAssay (NCATS).
